Assay outcomes: PubChem BioAssay, National Center for Advancing Translational Sciences (NCATS)
nsP2pro inh = Primary qHTS for inhibitors of NSP2Pro chikungunya virus (CHIKV); FRET peptide cleavage, nsP2pro, fluorescence 1 h; Potency, µM (series often up to 24.9 µM), for inactives: at the top dose activity change, negative = inhibition, usual class: inhibitors; 31,000 compounds, 1.1% hits; note: nearly all actives have a fitted effect of over 60% in size
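FRET cleavage of 2.5 uM peptide 2 by 150 nM CHIKV protease domain at pH 8.0 (Tris, Tween 20). Compounds at 7 concentrations (up to 25 uM) preincubated 15 min. Fluorescence read after 1 h at room temperature.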
CHIKV nsP2 cell = Secondary cell base assay for inhibitors of NSP2Pro Chikungunya virus (CHIKV); 450 compounds, 10% hits; Potency, µM (top dose mostly 51.1 µM), for inactives: at the top dose activity change, negative = inhibition, most hits filed as inhibitors; cell-based CHIKV nsP2 protease reporter assay; shares compounds with nsP2pro inh; note: nearly all actives have a fitted effect of over 70% in size
CHIKV NSP2 FL = Selectivity profile for inhibitors of NSP2Pro chikungunya virus (CHIKV): Full length NSP2 enzyme counterscreen (CHIKV-NSP2); shares compounds with nsP2pro inh; Full-length CHIKV NSP2 protease enzymatic counterscreen; Potency, µM (doses to about 50.7 µM), for the others: top-dose activity change, negative = inhibition, hits mostly inhibitors; 410 compounds, 39% hits; note: nearly all actives have a fitted effect of over 65% in size
Furin counterscr = Selectivity profile for inhibitors of NSP2Pro chikungunya virus (CHIKV): Human furin counterscreen; shares compounds with nsP2pro inh; Recombinant human furin enzymatic counterscreen, fluorogenic substrate; Potency, µM (series often up to 50.6 µM), inactives show at the top dose activity change, negative = inhibition, most hits filed as inhibitors; 410 compounds, 6% hits; AID 1964102, 2024
NS23 peptide cs = Selectivity profile for inhibitors of NSP2Pro chikungunya virus (CHIKV): Endogenous NS2/3 peptide Counterscreen | shares compounds with nsP2pro inh | Purified CHIKV nsP2 protease, endogenous NS2/3 peptide cleavage | Potency, µM (highest dose often 51 µM), without a hit: at the highest dose activity change, negative = inhibition, hits mostly inhibitors | 410 compounds, 34% hits; note: nearly all actives have a fitted effect of over 55% in size
Papain cs = Selectivity profile for inhibitors of NSP2Pro chikungunya virus (CHIKV): Papain Counterscreen | Potency, µM (doses to about 51 µM), inactives show top-dose activity change, negative = inhibition, actives largely listed as inhibitors | 410 compounds, 5% hits | shares compounds with nsP2pro inh | purified papain protease activity, enzymatic inhibition
nsP2pro confirm = Confirmatory qHTS for inhibitors of NSP2Pro chikungunya virus (CHIKV). 410 compounds, 43% hits. shares compounds with nsP2pro inh. CHIKV nsP2 protease enzymatic activity, qHTS. Potency, µM (highest dose often 25.5 µM), for inactives: at the top dose activity change, negative = inhibition, actives largely listed as inhibitors; note: nearly all actives have a fitted effect of over 75% in size
HCV NS3 4A cs = Selectivity profile for inhibitors of NSP2Pro chikungunya virus (CHIKV): NS34A-HCV Counterscreen; shares compounds with nsP2pro inh; HCV NS3/4A protease biochemical counterscreen; Potency, µM (highest dose often 50.9 µM), hits mostly inhibitors; 410 compounds, 20% hits; note: nearly all actives have a fitted effect of over 55% in size
* marks the source's active call; other numbers are inactive results; i = inactive; ? = inconclusive; ! = a repeat was not active; [ ] = dose if it differs, or a comment. The entries come from a sample that favours hits as a whole. Calls come from the whole dose curve. % is set by controls: 0 for no effect and ±100 for the full control effect; potency is the fitted concentration of half-maximal effect.

SMILES | nsP2pro inh | others
CCOc1cccc(C(=O)Nc2ccc(S(=O)(=O)N(Cc3ccccc3)c3ccccc3)cc2)c1 | -12%
Cc1cc(C)nc(NC(=S)N2CCN(c3cccc(Cl)c3Cl)CC2)c1 | i
CC(=O)OC1CC(O)C(C)(C)C2CC(OC(C)=O)C3(C)C(CCC4(C)C(c5ccoc5)C(=O)C5OC543)C12C (centres undefined) | -27%[10 µM]
CCc1c(C)nc2c(-c3cnn(-c4cc(CO)ccn4)c3)c[nH]n2c1=O | i
O=C1NC(Cc2c[nH]c3ccccc23)C(=O)NC1Cc1c[nH]c2ccccc12 (centres undefined) | 6.1µM* | CHIKV nsP2 cell=-1%[33.5 µM];CHIKV NSP2 FL=-15%[33.5 µM];Furin counterscr=-5%[33.5 µM];NS23 peptide cs=-21%[33.5 µM];Papain cs=?;nsP2pro confirm=-39%[16.7 µM];HCV NS3 4A cs=i
CC[C@H](N)C(=O)O | -16%
Oc1ccc(C(O)CNCCCCCCNCC(O)c2ccc(O)c(O)c2)cc1O (centres undefined) | ? | CHIKV nsP2 cell=91%;CHIKV NSP2 FL=?;Furin counterscr=26µM*;NS23 peptide cs=-10%;Papain cs=-4%;nsP2pro confirm=26%;HCV NS3 4A cs=i
CCNC(=O)c1ccc(-c2ccc3ncnc(NCC(C)(C)C)c3c2)o1 | -3%
O=C1c2ccccc2NC(c2ccc(-c3ccc(-c4ccccc4)cc3)o2)N1O (centres undefined) | i
Cc1ccc(-c2nn(CC(=O)N(C)C(C)c3ccco3)c(=O)cc2C)cc1 (centres undefined) | -23%
CCCCCCO[C@@H](C)c1cccc(-c2csc(NC(=O)c3cc(Cl)c(/C=C(\C)C(=O)O)c(Cl)c3)n2)c1OC | 6%
CC(=O)Nc1ccc(NC(=O)CCC(=O)c2ccc(C)cc2)cc1 | -7%
COc1ccc(C(=O)NC2CCN(c3ccnc4ccnn34)C2)cc1 (centres undefined) | -4%[39.2 µM]
c1cc(NC2CCNCC2)nc(-c2cnc3ccccn23)c1 | 247%
CN(C)c1cccc(-c2nccc(N3CCC(C(N)=O)CC3)n2)c1 | i
COc1cc2c(cc1-c1ccc(CO)cc1)NC(=O)C21CCN(C)CC1 | 1%[39.2 µM]
Nc1cc(-c2nc(Nc3ccc(F)c(F)c3)c3ccccc3n2)ccn1 | -14%
Cc1cccc(-c2cc(-c3ccccc3)nc(SCC(=O)Nc3ccccc3)c2C#N)c1 | -9%
CC1=CC(=O)CC(C)(C)C1CCC(C)O[C@@H]1O[C@H](CO[C@@H]2OC[C@@H](O)[C@H](O)[C@H]2O)[C@@H](O)[C@H](O)[C@H]1O (some centres undefined) | 115%[10 µM]
O[C@@H]1C[C@@H](c2nnc3n2CCN(C2CCCCC2)C3)N(Cc2cccnc2)C1 | -22%
Cn1c(=O)cc(N2CCC[C@@H](N)C2)n(Cc2cc(F)ccc2C#N)c1=O | -8%
CCN1CCN(c2ncc3c(n2)CCN(Cc2ccc(C)s2)C3)CC1 | 21%
Cc1ccc(S(=O)(=O)Nc2cnccc2C(=O)Nc2nc(-c3ccc(-c4ccccc4)cc3)cs2)cc1 | 3%
O=C(Cc1ccccc1)Nc1nnc(NC2CCN(c3nnc(NC(=O)Cc4ccccc4)s3)CC2)s1 | 34%
Nc1nc2c(s1)C(c1ccccc1Cl)CC(=O)N2 (centres undefined) | 10µM*! | CHIKV nsP2 cell=-40%;CHIKV NSP2 FL=1.6µM*;Furin counterscr=-5%;NS23 peptide cs=3.7µM*;Papain cs=9%;nsP2pro confirm=4µM*;HCV NS3 4A cs=i
SMILES | nsP2pro inh | others
Cc1ccc(OCCn2c(CCNC(=O)c3ccccc3Br)nc3ccccc32)cc1 | -6%
C=C(C)C1CCC2(C(=O)OC3OC(COC4OC(CO)C(O)C(O)C4O)C(OC4OC(C)C(O)C(O)C4O)C(O)C3O)CCC3(C(=O)O)C(CCC4C5(C)CCC(=O)C(C)(C)C5CCC43C)C12 (centres undefined) | 25%[5.1 µM]
CC(O)c1cc(C(=O)N[C@@H](C)Cn2ccc(-c3ccc(C#N)c(Cl)c3)n2)n[nH]1 (some centres undefined) | -5%
Cc1cc(-c2noc(CNC(=O)c3cc(-c4ccco4)[nH]n3)n2)no1 | 5µM* | CHIKV nsP2 cell=?;CHIKV NSP2 FL=-3%;Furin counterscr=-8%;NS23 peptide cs=-32%;Papain cs=0%;nsP2pro confirm=-8%;HCV NS3 4A cs=10µM*
O=C(O)c1cccc(-c2noc(-c3ccccc3C(F)(F)F)n2)c1 | i
CCc1ccccc1-c1nc(NCc2ccc(-c3cccnc3)cc2)c2ccccc2n1 | i
CCOc1ccc(CCNC(=O)c2cc3ccccc3n2CCN2CCOCC2)cc1OCC | -12%
Cc1ccc(S(=O)(=O)Nc2cc(Cl)c(O)c3ccccc23)c(C)c1 | 2.5µM* | CHIKV nsP2 cell=6.5µM*;CHIKV NSP2 FL=7.3µM*;Furin counterscr=-15%;NS23 peptide cs=1.8µM*;Papain cs=-10%;nsP2pro confirm=2.2µM*;HCV NS3 4A cs=?
Cc1ccc(CNC(=O)c2ccc(Cn3c(SCc4ccc(F)cc4)nc4cccnc43)cc2)o1 | ? | CHIKV nsP2 cell=-16%
Nc1nc(N)c2nc(-c3cccc(O)c3)cnc2n1 | 21%
CCCCCC1CC1CC1CC1CCCCCCCC(=O)O (centres undefined) | 54%[10 µM]
CC(C)(C)OC(=O)N1CCN(c2ccc(NCc3nnc(-c4ccc(C#N)cc4)o3)cc2)CC1 | 2%
CCOC(=O)c1c(NC(=O)c2nc(S(C)(=O)=O)ncc2Cl)sc(C(C)=O)c1C | ? | CHIKV nsP2 cell=3.7µM*;CHIKV NSP2 FL=?;Furin counterscr=-12%;NS23 peptide cs=4.6µM*;Papain cs=-3%;nsP2pro confirm=-96%;HCV NS3 4A cs=?
CC1(C)OB(c2ccc(O)c3ncc(N4CCNCC4)cc23)OC1(C)C | i
Cn1nc(-c2ccc(C(F)(F)F)cc2)nc2c(=O)n(C)c(=O)nc1-2 | -19%
CCOc1cc(C(CS(C)(=O)=O)N2C(=O)c3cccc(NC(C)=O)c3C2=O)ccc1OC (centres undefined) | -16%
Cc1ccc(S(=O)(=O)c2cnc(SCC(=O)Nc3ccc4c(c3)OCCO4)[nH]c2=O)cc1Cl | 35%
